Experimental findings from PubChem BioAssay (Tox21) are described below.

Results filed as inconclusive are left out. A call without a number means that no potency is given here. Unmarked numbers belong to inactive results. Activity calls are given as the source filed them. Calls come from the whole dose curve; as a rule, active = well fitted cell-killing curve with a large enough effect in the repeat runs; inconclusive = weak or mixed curves; inactive = flat fitted curve, though single readings scatter.

The assay in a line: qHTS RealTime-Glo MT Cell Viability Assay in HepG2 cells - 32 hour (AID 1224877). Note: nearly all actives have a fitted effect of over 55% in size. The following applies: RealTime-Glo luminescence; series mostly up to 76.8 µM. The source says: U.S. Tox21 Program National Center for Advancing Translational Sciences [NCATS] NIH Chemical Genomics Center [NCGC] U.S. Environmental Protection Agency [EPA] National Institutes of Environmental Health Sciences [NIEHS] National Toxicology Program [NTP] U.S. Food and Drug Administration [FDA] Tox21 Assay Overview: Measure of cell viability is critical in the cell-base assay. Analysis of cell viability is necessary for the characterization of cell responses to cytotoxic drugs and environmental stress. A RealTime-Glo MT Cell Viability Assay to monitor cell viability in real time of continues cell culture during 40 hours of compound treatment was used to screen Tox21 10K library compounds in HepG2 cells. The RealTime-Glo MT Cell Viability Assay is a nonlytic, homogeneous, bioluminescent method to measure cell viability in real time using a simple, plate-based method. The assay involves adding NanoLuc luciferase and a cell-permeant prosubstrate to cells in culture. Viable cells reduce the proprietary prosubstrate to generate a substrate for NanoLuc luciferase. This substrate diffuses from cells into the surrounding culture medium, where it is rapidly used by the NanoLuc Enzyme to produce a luminescent signal. The signal correlates with the number of viable cells, making the assay well suited for cytotoxicity studies.
Tox21 Assay Protocol Summary: The mixture of HepG2 cell suspension and reagents were dispensed at 600cells/6 ul/well in 1536-well tissue culture treated black solid bottom plates using a Multidrop dispenser. After the assay plates were incubated at a 37 C/5% CO2 incubator for 5 hours, 23 nL of compounds dissolved in DMSO, positive and negative controls was transferred to the assay plate by a pintool work station. The plates were incubated at 37 C for 40 hours. The luminescence intensity were measured at 0h, 8h, 16h, 24h, 32h and 40h time points using ViewLux plate reader during compound treatment.
On the technique in general: Quantitative high-throughput screening tests each substance at several concentrations.
As for `CCCOCC(C)OCC(C)O` (stereo not given), the Potency entry was “inactive”.
For `CCCOc1ccccc1-c1nc2n[nH]nc2c(=O)[nH]1`, the Potency entry was “inactive”.
With `NC(=O)Nc1nc2ccccc2[nH]1`, the Potency result was “inactive”.
For `CCCc1ccccc1O`, the Potency entry is “inactive”.
Consider `Oc1ccc2c(c1)OC[C@@H](N1CCC(O)(c3ccc(F)cc3)CC1)[C@H]2O`, for which the Potency entry was “inactive”.
Regarding `CCN1CCCC(OC(=O)C(c2ccccc2)c2ccccc2)C1` (stereo not given), the Potency result is “inactive”.
In the case of `CCCCc1ccc(N)cc1`, the Potency result was “inactive”.
For `O=C(O)c1ccccc1S`, the Potency entry was “inactive”.
For the compound `O=C(O)/C=C/c1ccc(Cn2ccnc2)cc1`, the Potency result was “inactive”.
As for `O=C(O)c1ccccc1-c1ccc(C(F)(F)F)cc1`, the Potency entry was “inactive”.
On to `Cc1cc(C)c(NC(=O)CN(CC(=O)O)CC(=O)O)c(C)c1Br`, for which the Potency result was “inactive”.
The same measure, in the same setting: the entry for `C1=C\CC/C=C\CC/C=C\CC/1` is “inactive”.
Still for that read-out and setting: in the case of `CC(C)COC(=O)c1ccccc1O` it was “inactive”; in that of `CCCCCCOC(=O)CC(CC(=O)OCCCCCC)(OC(=O)CCC)C(=O)OCCCCCC`, “inactive”; in that of `CC(C)c1ccc2oc3nc(N)c(C(=O)O)cc3c(=O)c2c1`, “inactive”.
On the same count and under the same terms, the entry for `CN(C)C(=O)Nc1ccccc1` is “inactive”; for `C[C@H](O)C(=O)Nc1c(I)c(C(=O)NC(CO)CO)c(I)c(C(=O)NC(CO)CO)c1I` it is “inactive”; for `NC(=O)c1c(Cl)cccc1Cl` it is “inactive”.
For `C1CCCCCCCCCCC1`, the activity change, negative = cytotoxic was 12% [at 15.8 µM].
In the case of `Nc1cc(N)cc(C(=O)O)c1`, the Potency entry was “inactive”.
As for `CC(=O)c1ccc(C)cc1`, the Potency result is “inactive”.
The same measure, in the same setting: the entry for `OCC(CO)(CO)COCC(CO)(CO)CO` is “inactive”; for `CCCCCCC(=O)OCC` it is “inactive”; for `C=C(C)C(=O)NCCC[N+](C)(C)C` it is “inactive”.
As to `CC(C)(O)c1ccccc1`, the Potency result was “inactive”.
For `NS(=O)(=O)c1cc(C2(O)NC(=O)c3ccccc32)ccc1Cl` (stereo not given), the Potency entry is “inactive”.
Turning to `COc1cccc(OC)c1`, the Potency entry was “inactive”.
Regarding `COc1cc(C)cc(O)c1`, the Potency result is “inactive”.
`COc1cccc(Br)c1`: the Potency result is “inactive”.
With `c1ccc2cnncc2c1`, the Potency result was “inactive”.
On to `O=C1C(CCS(=O)c2ccccc2)C(=O)N(c2ccccc2)N1c1ccccc1` (stereo not given), for which the Potency result was “inactive”.
On the same count and under the same terms, the entry for `OC1OC[C@@H](O)[C@H](O)[C@H]1O` (stereo not given in full) is “inactive”.
`O=S(=O)(c1cccc2cnccc12)N1CCCNCC1`: the Potency result was “inactive”.
Same read-out and setting: in the case of `CC1=CCC2C(C1)C2(C)C` (stereo not given) it was “inactive”; in that of `CO`, “inactive”; in that of `CC(C)CCCC(C)NCCC(C)C` (stereo not given), “inactive”.
Take `CCCCCCOC(=O)c1ccccc1O`: the Potency entry is “inactive”.
Regarding `NCCNC(=O)c1ccc(Cl)cn1`, the Potency entry was “inactive”.
With `NC(=O)c1ncn([C@@H]2O[C@H](CO)[C@@H](O)[C@H]2O)c1N`, the Potency result was “inactive”.
On the same count and under the same terms, in the case of `c1ccc(CCCc2ccccn2)cc1` it was “inactive”.
